Some test systems named below: T-47D breast; BT-549 breast; MDA-MB-435 melanoma; SW-620 colon; MCF7 breast; HCT-116 colon; HCC-2998 colon; KM12 colon.
Common to all, as to test: NCI-60 one-dose screen, 48 h (100 = growth as untreated, 0 = no growth, -100 = all killed)
Common to all, as to settings: 10 µM unless noted

Here are results for 14 molecules from PubChem BioAssay (NCI).

SMILES strings stand for the structures. The panel holds about 83,000 compounds, 20% with a hit somewhere; the sample as a whole holds those more often.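 Single-dose data. Exposure time 48 hours. Values below 10 considered active.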 Values without a mark were called inactive. Active and inactive are the calls of the source.

Consider `COC(=O)C(OC(C)=O)C(OC(C)=O)c1ccc(OC)c(OC)c1` (configuration not stated), for which the growth with T-47D breast was 75.4%; in the assay on BT-549 breast, 104%; with MDA-MB-435 melanoma it was 106%; with SW-620 colon, 118%; with MCF7 breast it was 85.4%; in the assay on HCT-116 colon it was 81.8%. For the same molecule, the values for the growth in the assay on HCC-2998 colon and with KM12 colon were 108% and 102%, respectively.
`COc1ccc(CCn2cncc2-c2c[nH]c3ccccc23)cc1`: the growth with T-47D breast was 80.2%; in the assay with BT-549 breast, 90%; with MDA-MB-435 melanoma, 100%; in the assay with SW-620 colon, 87.9%; with MCF7 breast, 78.7%; in the assay on HCT-116 colon it was 80.5%. Besides, the values for the growth in the assay with HCC-2998 colon and in the assay on KM12 colon were 91.8% and 97.8%, respectively.
For `O=C(C[n+]1cccc2ccccc21)c1ccc(O)c(O)c1`, the growth with T-47D breast was 42%; in the assay on BT-549 breast it was 65.7%; in the assay on MDA-MB-435 melanoma it was 88.1%; in the assay with SW-620 colon it was 23.8%; in the assay with MCF7 breast, 21.8%; with HCT-116 colon, 5.16% (active). Also, the growth in the assay on HCC-2998 colon is 90.4%; with KM12 colon it was 100%.
For the molecule `COc1cc(/C(C)=C(\c2ccc(Cl)cc2)c2ccc(OCCN3CCCC3)cc2)ccc1F`, the growth is 55.1% in the assay with T-47D breast; 79.1% with BT-549 breast; 51.3% in the assay on MDA-MB-435 melanoma; 43.2% in the assay on SW-620 colon; 26.5% in the assay with MCF7 breast; 39.2% in the assay with HCT-116 colon. Further, the growth is 57.4% with HCC-2998 colon and 36.7% with KM12 colon.
With `COc1cc(/C(C)=C(\c2ccc(Cl)cc2)c2ccc(OCCN(C)C)cc2)ccc1F`, the growth was 61.2% in the assay with T-47D breast; 76.2% in the assay with BT-549 breast; 39.6% with MDA-MB-435 melanoma; 49.8% with SW-620 colon; 31.7% in the assay on MCF7 breast; 46.8% with HCT-116 colon. For the same molecule, the growth in the assay with HCC-2998 colon was 25.1%; in the assay with KM12 colon it was 44%.
For the molecule `CNC(=O)c1cc(Cn2nc(C)c(NC(=O)Nc3ccc(Cl)c(C(F)(F)F)c3)c2C)ccn1`, the growth with T-47D breast was 85%; in the assay with BT-549 breast, 98.6%; in the assay with MDA-MB-435 melanoma, 100%; in the assay on SW-620 colon, 111%; with MCF7 breast, 93.8%; in the assay with HCT-116 colon, 86.7%. In addition, the values for the growth with HCC-2998 colon and with KM12 colon were 105% and 106%, respectively.
Take `C=C1C(=O)O[C@H]2[C@H]1CC/C(COC(=O)NCc1c[nH]c3ccc(Cl)cc13)=C\CC[C@@]1(C)O[C@@H]21`: the growth with T-47D breast was -76.2% (active); in the assay with BT-549 breast it was -65.6% (active); with MDA-MB-435 melanoma, -88.4% (active); with SW-620 colon, -74.3% (active); in the assay on MCF7 breast it was 17.2%; in the assay on HCT-116 colon it was -90.1% (active). The growth is 70.4% in the assay on HCC-2998 colon and 13.8% in the assay on KM12 colon.
With `COc1ccc2c(c1)oc1c(C)c3c(c(C)c12)C(=O)N(N)C3=O`, the growth in the assay on T-47D breast was 44.3%; in the assay on BT-549 breast it was -43.5% (active); in the assay with MDA-MB-435 melanoma, 36.8%; in the assay on SW-620 colon, 29.4%; with MCF7 breast it was 57.3%; in the assay with HCT-116 colon, -13% (active). In addition, the results for the growth with HCC-2998 colon and in the assay on KM12 colon were 64.6% and 22%, respectively.
As to `COc1cc2oc(-c3cccc(C(=O)Nc4ccc(Cl)cc4)c3)cc(=O)c2c(O)c1OC`, the growth with T-47D breast is 47.2%; in the assay on BT-549 breast it was 60.1%; with MDA-MB-435 melanoma, 61%; in the assay with SW-620 colon, 73.6%; in the assay on MCF7 breast, 80.9%; in the assay with HCT-116 colon, 39.9%. The growth is 96.5% in the assay with HCC-2998 colon and 62% in the assay on KM12 colon.
Regarding `CC(=O)Nc1ccc(-c2ccc3c(c2)NC(=O)/C3=C\c2ccc[nH]2)cc1`, the growth was 37.5% with T-47D breast; 83.5% in the assay on BT-549 breast; 90.6% with MDA-MB-435 melanoma; 96.4% in the assay on SW-620 colon; 9.83% (active) with MCF7 breast; 104% with HCT-116 colon. In addition, the growth is 104% in the assay on HCC-2998 colon and 45.4% with KM12 colon.
Take `COc1ccc(CNCCN2C(=O)c3ccc4c5c(ccc(c35)C2=O)C(=O)N(CCNCc2ccc(OC)c(OC)c2OC)C4=O)c(OC)c1OC`: the growth is -18.4% (active) in the assay with T-47D breast; -11.4% (active) with BT-549 breast; -48.2% (active) in the assay with MDA-MB-435 melanoma; -37% (active) in the assay on SW-620 colon; -67.1% (active) in the assay on MCF7 breast; 1.82% (active) with HCT-116 colon. In addition, the results for the growth with HCC-2998 colon and in the assay on KM12 colon were -79.5% (active) and -41.4% (active), respectively.
Take `COc1cc(OC)cc(C(=O)C[n+]2cccc3cc[nH]c32)c1`: the growth was 100% with T-47D breast; 102% in the assay on BT-549 breast; 99% in the assay with MDA-MB-435 melanoma; 99.8% in the assay on SW-620 colon; 94.2% in the assay with MCF7 breast; 97.6% with HCT-116 colon. Further, the growth in the assay with HCC-2998 colon was 107%; with KM12 colon, 101%.
Regarding `CCCOC(=O)N[C@H]1CCc2c(Cl)c(OC)c(OC)c(OC)c2-c2ccc(SC)c(=O)cc21`, the growth with T-47D breast is 45.9%; in the assay with BT-549 breast, 1.4% (active); in the assay with MDA-MB-435 melanoma, -26.9% (active); with SW-620 colon it was 20.2%; with MCF7 breast, 14.7%; with HCT-116 colon, 0.896% (active). For the same molecule, the growth with HCC-2998 colon was 22.6%; in the assay with KM12 colon, -6.7% (active).
For the molecule `C=CC(=O)N[C@@H](/C=C/C(=O)OCC)Cc1ccc(-c2cc(Cl)cc(Cl)c2)cc1`, the growth in the assay on T-47D breast is -4.93% (active); in the assay on BT-549 breast, 4.23% (active); in the assay with MDA-MB-435 melanoma, 1.71% (active); in the assay on SW-620 colon, 11.7%; in the assay with MCF7 breast it was 4.06% (active); in the assay on HCT-116 colon it was 11.1%. Further, the growth with HCC-2998 colon is 41.6%; in the assay with KM12 colon, 24.2%.
